High-throughput results from PubChem.
Rows were chosen to be rich in hits. Some 2.4% of all compounds tested hit in one or more screens of this group.
D2 antag = D2 dopamine receptor (human) antagonism; inhibition, % at 10 µM; actives 2% (n = 340,000); P14416; HEK293 TREx D2 cells, calcium flux, dopamine EC80; in the data active = inhibition above about 30%; inactive = below that, where a call was filed; note: 0% is about no effect
Target sequence (P14416 whole entry, looked up): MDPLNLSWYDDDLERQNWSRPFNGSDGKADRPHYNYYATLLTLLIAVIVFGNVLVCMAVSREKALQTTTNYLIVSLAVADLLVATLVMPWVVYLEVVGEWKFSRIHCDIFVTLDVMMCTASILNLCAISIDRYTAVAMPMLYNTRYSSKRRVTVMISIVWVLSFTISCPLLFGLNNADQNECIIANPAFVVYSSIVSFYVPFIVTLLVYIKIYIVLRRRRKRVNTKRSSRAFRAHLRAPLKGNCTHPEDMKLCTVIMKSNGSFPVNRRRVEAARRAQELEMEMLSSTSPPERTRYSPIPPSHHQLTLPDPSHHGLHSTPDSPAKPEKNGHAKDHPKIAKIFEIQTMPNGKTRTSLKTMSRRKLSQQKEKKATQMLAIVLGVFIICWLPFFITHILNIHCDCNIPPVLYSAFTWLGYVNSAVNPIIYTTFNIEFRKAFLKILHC
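Calcium mobilization kinetics were recorded at 1 s intervals in tetracycline-induced HEK293 T-REx D2 cells, first for 180 s after compound addition and then 180 s after EC80 dopamine.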
D2 PAM-1 = positively modulates the human D2 dopamine receptor allosterically | P14416 | HEK293 T-REx D2, calcium flux, EC20 dopamine potentiation | potentiation, % at 10 µM | actives 0.34% (n = 340,000);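 active = potentiation over 3 SD above the plate norm, cut at about 30% in these data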; note: 0% is about no effect
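Cells plated with tetracycline inducer and held overnight at 30 C; calcium dye loaded 30–90 min at room temperature; baseline taken, compound added and read 180 s; EC20 dopamine then added and read 180 s.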
D2 ag-1 = agonists of human D2 dopamine receptor (beta-arrestin) | P14416 | activation, % (no concentration beside the values) | DiscoveRx PathHunter D2 beta-arrestin, luminescence, 90 min; 100% = 57 uM dopamine signal | actives 0.084% (n = 360,000); in the data active = activation above about 40%
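DiscoveRx PathHunter D2 beta-arrestin cells (2,100/well) attached overnight, then compound-stimulated 90 min at 37 C in HBSS/10 mM HEPES/0.1% Tween-20 buffer; beta-galactosidase complementation read by luminescence after 1 h at ambient temperature. Dopamine 57 uM final (EC100) as control.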
D2 PAM-2 = human D2 receptor positive allosteric modulation | DiscoveRx D2 beta-arrestin cells, luminescence, 90 min; 100% = 57 uM dopamine signal | actives 0.23% (n = 360,000) | potentiation, % (concentration not given with the values) | AID 624464; in the data active = potentiation above about 50%
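PathHunter beta-arrestin assay in DiscoveRx D2 cells. Compounds were added with an EC20 of dopamine (50 nM final) for 90 min at 37 deg C. Luminescence was read 1 h after detection reagent, with 57 uM dopamine as the EC100 control.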
D2 ag-2 = agonists of human D2 dopamine receptor | actives 0.53% (n = 340,000) | P14416 | activation, % at 2 µM | HEK293 T-REx D2 cells, calcium flux agonist mode | AID 485358;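 active = activation over 3 SD above normal in the single-dose calcium agonist read, cut at about 30% in these data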; note: 0% is about no effect
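HEK293 Trex D2 cells, tetracycline-induced, o/n 30 C 5% CO2; no-wash Ca dye, RT 30–90 min; 10-cycle baseline, 23 nl cpd added, kinetic Ca read 180 s; agonist hits = positive Ca response.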
Numbers without * were called inactive; ? = inconclusive; / = no result given.

SMILES	D2 antag	D2 PAM-1	D2 ag-1	D2 PAM-2	D2 ag-2
CCOc1ccc(C(=O)N2CCN(Cc3cc(=O)n4nc(-c5ccccc5Cl)sc4n3)CC2)cc1	/	-6	/	/	1
Cc1cc(S(=O)(=O)N2CC(=O)N(CCc3ccccc3)C(=O)C2)ccc1F	-2	31*	-3	-3	0
Cc1sc2nc(C3CC3)nc(SCC(=O)N3CCc4ccccc4C3)c2c1C	-19	-3	0	-24	1
S=C(Nc1ccc2c(c1)OCO2)NC1CCN(Cc2ccccc2)CC1	59*	-26	-3	-17	0
Cc1cccc(NS(=O)(=O)c2cc3c(cc2C)n(C)c(=O)c(=O)n3C)c1	26	-11	3	0	36*
O=C(c1cnn(-c2ccc(F)cc2)c1-n1cccc1)N1CCN(c2ccccc2)CC1	/	-6	/	/	1
Oc1ccccc1N1CCN(c2ncnc3scc(-c4ccccc4)c23)CC1	-1	33*	5	10	9
COC(=O)CCC(=O)OC1(C)C(=O)C=C2C=C(C3CC3)N(CC3CC3)C=C2C1=O (centres undefined)	17	-13	7	18	4
COCCc1nn2c(=O)cc(COC(=O)C(c3ccccc3)c3ccccc3)nc2s1	/	2	/	/	/
CCOc1ccc(NC(=O)C2CC(=O)OC2c2ccccc2)cc1 (centres undefined)	-10	1	10	-5	0
CCC(=O)N1CCc2cc(CNS(=O)(=O)c3cc(Cl)ccc3OC)ccc21	/	-9	/	/	1
COc1ccc(CC(=O)NNC(=O)c2ccc(NC(C)=O)cc2)cc1	6	10	-4	2	1
CCn1c(SCc2ccc(OC)c(F)c2)nc2ccccc2c1=O	-17	33*	6	-1	3
NC(=O)c1ccc(C(F)(F)F)n(Cc2cccc(Cl)c2)c1=O	32*	4	1	-1	1
c1ccc(CN2CCN(Cc3cn4cccnc4n3)CC2)cc1	9	-10	3	-10	1
Cc1ccc(C(=O)NCc2ccc3c(c2)CCN3C(=O)c2ccc(C)cc2)cc1	/	-16	/	/	1
O=C(NC1CCN(Cc2ccccc2)CC1)c1ccccc1Cl	9	-19	-4	-65	-1
NC(=Nc1ccccc1)Nc1ccccc1	56*	-17	9	-6	79*
CC1CCN(S(=O)(=O)N2CCC(C(=O)NCc3ccccc3Cl)CC2)CC1	/	28	/	/	0
CCc1cc(=S)n2c([nH]c3ccccc32)c1C#N	12	32*	2	5	1
COc1cccc(C(=O)NC2CC3CCCC(C2)N3Cc2ccc(C)cc2)c1 (centres undefined)	77*	-18	-2	-82	-1
CC(C)CC(=O)Nc1ccc(C(=O)CN2CCN(c3ccc(O)cc3)CC2)cc1	0	31*	6	5	0
COc1cc(C(=O)NCC(c2cccs2)N(C)C)cc(Cl)c1OC(C)C (centres undefined)	34*	-15	-4	-30	1
CC(=O)Nc1ccc(S(=O)(=O)N2CCN(CC(=O)N3CCOCC3)CC2)cc1	37*	-3	-4	-13	1
Cc1cccc(-n2c(SCC(=O)Nc3ccc(C)c(C)c3)nc3n[nH]c(C)c3c2=N)c1	/	-8	/	/	1
SMILES	D2 antag	D2 PAM-1	D2 ag-1	D2 PAM-2	D2 ag-2
Cc1ccc2nc(NC(=O)CSc3cc(C)[nH]c(=O)n3)sc2c1	/	7	/	/	2
CCOc1ccccc1N(C)C(=O)Cn1cnc2onc(-c3ccc(F)cc3)c2c1=O	/	0	/	/	-1
COc1ccc(N2CCN(CC(O)COc3c(OC)cccc3OC)CC2)cc1 (centres undefined)	21	-18	-9	-24	-2
CCc1ccc(Oc2c(C(F)(F)F)oc3c(CN4CCN(C)CC4)c(O)ccc3c2=O)cc1	/	-29	/	/	1
CCCCNC(=S)NNC(=O)c1ccco1	4	46*	-2	-13	0
N/C(=N\OC(=O)c1ccc(F)cc1)c1ccccc1	5	-9	?	72*	-1
CCCc1cc(N2CCCC(C(=O)NCc3ccc4c(c3)OCO4)C2)n2ncnc2n1 (centres undefined)	4	36*	4	6	-1
O=C(NC1CC2CCCC(C1)N2Cc1ccccc1)c1ccc([N+](=O)[O-])cc1 (centres undefined)	87*	-25	1	-4	0
CCOc1ccccc1N1CCN(C(=O)NCc2ccc(C)cc2)CC1	30*	32*	-5	-18	-2
OCCN1CCN(CC/C=C2/c3ccccc3Sc3ccc(C(F)(F)F)cc32)CC1	83*	-22	2	-29	2
CC1(C)CC(=O)N(CC(=O)NC2CCCC2)c2ccccc2S1(=O)=O	4	-1	-2	-2	2
